Bioassay records (PubChem BioAssay)
Tau fibril ThT = blocks human tau fibril formation measured by thioflavin T. P10636. recombinant tau K18 P301L, heparin-induced fibrillization, ThT fluorescence. Potency, µM (top dose mostly 57.4 µM), without a hit: at the highest dose activity, negative = inhibition, actives largely listed as inhibitors. 270,000 tested, 2.1% active; note: potency is the fitted concentration of half-maximal effect; nearly all actives have a fitted effect of over 55% in size
Target sequence (P10636 561-689 P618L limits assumed): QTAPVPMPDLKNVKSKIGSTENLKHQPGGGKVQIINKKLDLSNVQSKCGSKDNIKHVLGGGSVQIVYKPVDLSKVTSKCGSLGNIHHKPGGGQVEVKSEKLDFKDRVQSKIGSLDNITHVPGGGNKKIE
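Fibril formation assay: tau K18 P301L at 15 uM with trace Alexa 594 label, heparin inducer 20 uM, pH 7 sodium acetate buffer, 37 C for 6 hr; endpoint ThT signal.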
Sfp inh = inhibitors of Bacillus subtilis Sfp phosphopantetheinyl transferase; Biochemical Sfp PPTase activity, qHTS; Potency, µM, for the others: largest response in the series, negative = inhibition, most hits filed as inhibitors; 310,000 tested, 3.5% active;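 note: the enzyme is Sfp with the accession as filed and its product quenches rhodamine fluorescence; potency is the fitted concentration of half-maximal effect; 0% = enzyme reaction without inhibitor and -100% = no enzyme wells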
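Fluorescence-quenching assay: 15 nM Sfp-PPTase preincubated 15 min at room temperature with compound, then 5 uM rhodamine-CoA and 12.5 uM BHQ-2-labelled YbbR peptide added. Fluorescence (ex 525/em 598 nm) read at start and after 30 min; difference gives rate.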
Tau FP inhib = tau fibrillization inhibition (FP) | P10636 | K18 P301L tau heparin fibrillization, Alexa594 FP, 6 h | 280,000 tested, 0.39% active | Potency, µM (doses to about 57.7 µM), without a hit: top-dose activity, negative = inhibition, usual class: inhibitors; note: potency is the fitted concentration of half-maximal effect; nearly all actives have a fitted effect of over 55% in size
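Human K18 P301L fragment (15 uM unlabeled plus 0.24 uM Alexa 594-labeled) in 100 mM sodium acetate pH 7 with compound, aggregation induced by 20 uM heparin for 6 hr at 37 C. ThT (30 uM) added for 1 hr, then Alexa 594 FP read.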
G9a block = inhibitors of human histone lysine methyltransferase G9a | G9a H3K9 monomethylation, AlphaScreen, 2 h | Potency, µM (top dose mostly 102 µM), for inactives: top-dose activity, negative = inhibition, actives largely listed as inhibitors | Q96KQ7 | 350,000 tested, 8.8% active | AID 504332; note: potency is the fitted concentration of half-maximal effect; nearly all actives have a fitted effect of over 75% in size
Target sequence (Q96KQ7 913-1193 limits assumed): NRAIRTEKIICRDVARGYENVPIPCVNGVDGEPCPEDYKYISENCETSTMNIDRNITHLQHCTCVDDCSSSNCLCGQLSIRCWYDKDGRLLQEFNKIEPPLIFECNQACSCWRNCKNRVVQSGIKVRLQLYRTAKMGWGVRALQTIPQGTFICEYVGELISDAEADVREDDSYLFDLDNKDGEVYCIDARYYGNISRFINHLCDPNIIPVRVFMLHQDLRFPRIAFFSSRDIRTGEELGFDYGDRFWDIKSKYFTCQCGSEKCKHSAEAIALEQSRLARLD
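G9a (20 nM) preincubated 15 min RT with compounds, then 500 nM biotinylated H3K9 peptide and 20 uM SAM added; 2 h RT reaction. Monomethyl-H3K9 product detected by AlphaScreen with anti-H3K9me1 antibody, streptavidin donor and anti-rabbit IgG acceptor beads.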
FBPA coupling cs = coupling enzyme interference in Giardia aldolase counter-screen. coupling enzyme system counterscreen, AmpLite Red fluorescence. activity change, negative = inhibition, % at 58.2 µM, hits read low. 290,000 tested, 0.67% active; in the data active = activity change below about -30%
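First, compound is pin-transferred into glyceraldehyde-3-phosphate coupling-enzyme reagent at 57.5 uM final and held 10 min at RT. Next, substrate, coupling system and AmpLite Red are added. After 20 min RT, fluorescence (525/598 nm) is read.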
Tau fluor counter = counter-screen for tau fibril formation inhibitors; tau K18 P301L Alexa594 fluorescence, heparin fibrillization; Potency, µM (titrated, usually from 57.7 µM), inactives show at the highest dose activity change, negative = decrease; 280,000 tested, 0.93% active; AID 1463; note: potency is the fitted concentration of half-maximal effect; nearly all actives have a fitted effect of over 55% in size
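Human tau K18 P301L (15 uM unlabeled, 0.24 uM Alexa 594-labeled) in 100 mM sodium acetate pH 7 with 20 uM heparin, 6 hr at 37 C. ThT 30 uM added, 1 hr ambient; Alexa 594 FP and total fluorescence read at 555/632 nm.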
* marks the source's active call; other numbers are inactive results; ? = inconclusive; nt = not tested or not shown; ! = a repeat was not active; [ ] = dose if it differs, or a comment. Compounds with a hit are over-represented: about 11% of the library has one in this group of screens. Unless noted, calls come from the whole dose curve; as a rule, active = well fitted curve in the direction sought with a large enough effect; inconclusive = small, poorly fitted or top-dose-only effect, or another doubt; inactive = no such curve, though single readings can be large; an effect the other way counts as inactive or inconclusive. Unless noted, % is set by controls: 0 for no effect and ±100 for the full control effect.

SMILES	Tau fibril ThT	Sfp inh	Tau FP inhib	G9a block	FBPA coupling cs	Tau fluor counter
COc1cccc(OC)c1OCCCNC1CCCC1	nt	-22%	nt	nt	0	nt
CCOc1cccc(CNCCO)c1OCc1ccc(Cl)cc1Cl	-12%	?	0%	12%[59 µM]	0	-8%
COc1cc(N/N=C(\C)c2ccc(O)c(C)c2)nc(-c2ccccc2)n1	?	9%	?	?	-3	8.9µM*[quencher]
O=C(NNS(=O)(=O)c1ccccc1)C1CCN(S(=O)(=O)c2ccc(Cl)cc2)CC1	5%	2%	6%	19%[59 µM]	0	0%
Cc1ccccc1Nc1c(-c2ccsc2)nc2c(C)cccn12	?	nt	12%	-5%[59 µM]	nt	?
COc1ccc(CN(CC2CCCO2)S(=O)(=O)c2ccc(C(=O)O)cc2)cc1OC (centres undefined)	2%	1%	4%	56µM*	7	8%
CCN(CCNC(=O)C1CCN(S(=O)(=O)CC)CC1)c1ccccc1	1%	2%	2%	?	0	5%
CCN(CC(=O)Nc1ccc(S(=O)(=O)N2CCOCC2)cc1)Cc1ccccc1	nt	nt	nt	-34%[12.7 µM]	nt	nt
COc1ccc(OC)c(NC(=S)NCCCN2CCOCC2)c1	1%	50µM*	-4%	?	-1	1%
CCOC(=O)c1cc(-c2ccc(C)cc2)n(CCC(=O)N2CCN(c3ccccn3)CC2)c1C	7%	-4%	-1%	28µM*	-1	1%
O=C(C[n+]1cc(-c2ccc(Cl)cc2)n2c1CCCCC2)c1ccccc1	-9%	2%	1%	11%[12.7 µM]	0	-4%
COc1cc(/C=C2/C(=O)N(c3ccc(Br)cc3)N=C2C)cc([N+](=O)[O-])c1O	nt	-11%	nt	79µM*	0	nt
O=C(CSc1n[nH]c(-c2ccco2)n1)Nc1ccccc1	nt	nt	nt	-48%	nt	nt
CCn1c2c(c(=O)n3ncc(C(=O)Nc4ccc(C(=O)OC)cc4)c13)CN(Cc1ccc(OC)cc1)CC2	?	nt	-11%	28µM*	nt	-23%
Cc1ccc(N=Nc2c(C)[nH]n(-c3ccccc3)c2=O)c(C)c1	-18%	-19%	-4%	-14%	0	11%[2.34 µM]
CSc1nc(N)c(C(=O)NC2CCCCC2)s1	-2%	1%	-1%	-2%	2	-6%
COc1ccc(CN=C(Nc2ccccc2)SC2CC(=O)NC2=O)cc1 (centres undefined)	10µM*	?	-4%[2.34 µM]	?	0	-63%
O=C(CN1C2CCC1CC(NC(=O)NC1CCCCC1)C2)NC1CC1 (centres undefined)	-12%	10%	6%	71µM*	1	3%
O=c1c2[nH]cnc2n(-c2cccc(Br)c2)c(=O)n1Cc1ccccc1	nt	-3%	nt	-4%	-4	nt
CCN(CC)C(=O)N1CCN(C)CC1	-6%	-9%	?	14µM*!	6	-10%
CCOC(=O)c1c(C)[nH]c(C)c1C(=O)COC(=O)c1ccc([N+](=O)[O-])s1	nt	nt	nt	-11%[2.33 µM]	nt	nt
O=[N+]([O-])c1cccc2c(S(=O)(=O)N3CCOCC3)cccc12	nt	-4%	nt	nt	-1	nt
CCNC(=O)C1CCCN1S(=O)(=O)c1ccc(OC)cc1 (centres undefined)	0%	14%	-9%	8.9µM*	1	-3%
Cc1ccc(S(=O)(=O)c2cn(CC(=O)Nc3cccc(C)c3)c3cc4c(cc3c2=O)OCO4)cc1	6%	nt	?	2%[59 µM]	nt	-16%
CCn1c(CN2CCN(c3cccc(Cl)c3)CC2)nc2c1c(=O)[nH]c(=O)n2C	-8%	nt	2%	-25%[59 µM]	nt	-13%
O=C(CN1C(=O)c2ccccc2S1(=O)=O)Nc1ncccn1	nt	nt	nt	-21%	nt	nt
S=C(NCc1cccnc1)Nc1ccc(Oc2ccccc2)cc1	-13%	40µM*	-5%	nt	4	?
O=C1CC(Sc2nnc(-c3ccccc3O)o2)C(=O)N1c1ccccc1 (centres undefined)	?	56µM*	-1%	7.9µM*	-1	-15%
